Source: PubChem BioAssay
Shown are actives, neighbours in structure and some others; about 2.4% of the full set was active somewhere.
ERK AVP block = inhibitors of vasopressin-stimulated ERK signaling pathway | HEK293-V1b, vasopressin-stimulated pERK AlphaScreen | Potency, µM (doses to about 57.5 µM), without a hit: top-dose activity, negative = inhibition, actives largely listed as inhibitors | actives 0.99% (n = 72,000); further: potency means the concentration at half of the fitted maximal effect; on the % scale 0 is the no-effect control and ±100 the full control effect; nearly all actives have a fitted effect of over 55% in size
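Phosphorylated ERK1/2 detected via AlphaScreen bead proximity in lysates of V1b-expressing HEK293 cells given 25 nM vasopressin for 5 min after 30 min compound exposure (37 °C). AC50 from Hill equation; basal DMSO 0%, vasopressin 100%.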
ALOX15 inhib = inhibitors of human 15-lipoxygenase (ALOX15); Potency, µM (series often up to 57.1 µM), for the others: at the top dose activity change, negative = inhibition, hits mostly inhibitors; AID 887; P16050; purified 15hLO-1, xylenol orange hydroperoxide absorbance; actives 1.4% (n = 74,000); further: potency means the concentration at half of the fitted maximal effect; on the % scale 0 is the no-effect control and ±100 the full control effect; nearly all actives have a fitted effect of over 55% in size
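Hydroperoxide formed from arachidonic acid (50 uM) by purified human 15hLO-1 (40 nM) oxidizes ferrous iron, and the ferric-xylenol orange complex is read at 573 versus 405 nm. Compounds were preincubated 15 min; reaction ran 6 min at room temperature.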
DNA Pol III inh = DNA polymerase III holoenzyme inhibition. reconstituted DNA polymerase III holoenzyme replication, biochemical. Potency, µM (series often up to 57.1 µM), for the others: at the top dose activity change, negative = inhibition. actives 0.25% (n = 71,000). AID 603; further: potency means the concentration at half of the fitted maximal effect; on the % scale 0 is the no-effect control and ±100 the full control effect
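Reconstituted *E. coli* holoenzyme (0.35 nM Pol III, 1 nM beta, 154 nM SSB, 2 nM primase) was preincubated with compound for 15 min at RT. Synthesis on 1.4 nM ssM13Gori ran 35 min, then was stopped with PicoGreen/EDTA and read as dsDNA fluorescence.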
BRCT inh red = inhibitors of human BRCA1 BRCT-phosphoprotein interaction (red fluorophore); BRCT-phosphopeptide binding, red fluorescence polarization; Potency, µM (doses to about 76.9 µM), without a hit: at the highest dose activity change, negative = inhibition, usual class: inhibitors; actives 0.03% (n = 75,000); further: on the % scale 0 is the no-effect control and ±100 the full control effect
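Rhodamine-labelled pBACH1 10-mer (100 nM) bound to BRCT domain (100 nM) at pH 7.3; compounds incubated 12 min room temperature, polarization read. Free peptide defines full inhibition; unlabelled decapeptide titrated as control.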
TsaE inh = inhibitors of E. coli YjeE (TsaE); P0AF67; actives 0.05% (n = 71,000); purified YjeE enzyme, qHTS inhibition assay; Potency, µM
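Purified YjeE (10 uM) with BODIPY Texas Red-labeled ADP probe (2 uM); compounds pin-transferred, 15 min at room temperature. Binding inhibition read as decreased fluorescence polarization; ADP titration as control.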
BRCT PPI green = blocks human BRCA1 BRCT binding to phosphopeptide, green readout; P38398; Potency, µM (highest dose often 76.9 µM), for inactives: top-dose activity change, negative = inhibition, usual class: inhibitors; AID 875; actives 0.05% (n = 75,000); BRCA1 BRCT-phosphopeptide binding, green fluorescence polarization;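 further: potency means the concentration at half of the fitted maximal effect; plate controls were peptide without protein for full effect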
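Compounds were incubated for 12 min at room temperature with a complex of 100 nM fluorescein-tagged pBACH1 decapeptide and 250 nM His-tagged BRCT protein. Buffer was phosphate pH 7.3 with EDTA, DTT and Tween 20. Disruption of binding lowers the polarization signal.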
* = called active by the depositor; i = inactive; u = inconclusive; x = not tested or not shown; [ ] = another dose, or the depositor's remark. The call rests on the fitted dose curve; in most records, active means well fitted curve in the direction sought with a large enough effect; inconclusive means small, poorly fitted or top-dose-only effect, or another doubt; inactive means no such curve, though single readings can be large; an effect the other way counts as inactive or inconclusive.

SMILES	ERK AVP block	ALOX15 inhib	DNA Pol III inh	BRCT inh red	TsaE inh	BRCT PPI green
O=C(O)c1cc(S(=O)(=O)Nc2ccc3oc(=O)sc3c2)ccc1O	29%	u	-1%	1%	i	0%
O=C(OCC1OC(OC(=O)c2cc(O)c(O)c(OC(=O)c3cc(O)c(O)c(O)c3)c2)[C@@H](OC(=O)c2cc(O)c(O)c(OC(=O)c3cc(O)c(O)c(O)c3)c2)C(OC(=O)c2cc(O)c(O)c(OC(=O)c3cc(O)c(O)c(O)c3)c2)C1OC(=O)c1cc(O)c(O)c(OC(=O)c2cc(O)c(O)c(O)c2)c1)c1cc(O)c(O)c(OC(=O)c2cc(O)c(O)c(O)c2)c1 (some centres undefined)	13µM*	0.5µM*	x	55%	x	-2%[3.08 µM]
CCN(CC)c1nc(N(CC)CC)[nH]c(=O)n1	37%	13µM*	1%	-4%	i	-1%
O=C(O)CCCC(=O)N(Cc1ccccc1)Cc1ccccc1	-24%	4%[11.4 µM]	-6%[11.4 µM]	0%	i	1%
C[C@@]12CC[C@H]3[C@@H](CCC4=CC(=O)CC[C@]43C)[C@H]1CC[C@H]2C(=O)CO	u	-7%[25.6 µM]	-5%[25.6 µM]	-1%[34.4 µM]	i	2%[34.4 µM]
Oc1ccccc1C1Nc2cccc3cccc(c23)N1	9%	20µM*	-15%	-2%	i	-3%
O=C(c1csnn1)N1CCC2(CCN(Cc3cc(C(F)(F)F)cc(C(F)(F)F)c3)CC2)CC1	1%	2%	-3%	-2%	i	-1%
CCCS(=O)(=O)c1c(S(=O)(=O)CCC)c2ccccn2c1C(=O)OC	-20%	-7%	3%	-1%	i	-1%
O=C(Nc1ccc(N2CCOCC2)cc1)c1cc2ccccc2o1	x	6%	x	1%	x	-2%
N#Cc1c(-c2ccco2)c2c([nH]c1=S)CCCC2	u	16µM*	-26%	-2%	i	8%
CN1CC[C@@]2(CCN3CCc4c(oc5ccccc45)[C@@H]3C2)N(C)C1=O	4%	-13%	-7%	-3%	i	-2%
CCOC(=O)c1ccc(-c2c(C(=O)OCC)oc3cc(O)c(CC)cc3c2=O)o1	u	-4%	4%	1%	i	0%
O=C(CCC1(C(=O)O)CCC(=O)NC1)NCc1ccccc1 (centres undefined)	26%	5%	-3%	-1%	i	-2%
COc1ccccc1-n1cnnc1SCC(=O)c1ccc[nH]1	6%	7%	6%	1%	i	1%
Cc1cc(=O)n2[nH]c(C)c(-c3ccc(Cl)cc3)c2n1	-4%	18%	20µM*	-1%	i	-3%
O=C(Nc1ccccc1)N1CCCC2(CCN(C(=O)c3cnccn3)CC2)C1	-12%	7%	-5%	-1%	i	-2%
C/C1=C2N=C(/C=C3N=C(/C(C)=C4\[N-]C(C)(C5N=C1C(C)(CCC(=O)NCC(C)OP(=O)([O-])O[C@H]1C(O)C(n6cnc7cc(C)c(C)cc76)O[C@@H]1CO)C5CC(N)=O)C(C)(CC(N)=O)C4CCC(N)=O)C(C)(CC(N)=O)C\3CCC(N)=O)C(C)(C)C/2CCC(N)=O.[CH2-]C1OC(n2cnc3c(N)ncnc32)C(O)C1O.[Co] (some centres undefined)	-22%	-14%	x	2%	x	-3%[3.08 µM]
COc1ccc2[nH]c(=O)c(CN(C3CCCCC3)C(c3nnnn3Cc3ccco3)C(C)C)cc2c1 (centres undefined)	-18%	16µM*	-10%	0%	i	10%
O=C(Nc1nc2c(ccc3ccccc32)s1)c1ccco1	13µM*	u	-7%	2%	i	-2%
Cc1cc(C)cc(/C=C/C2OCC(O)C2Oc2ccc(C3CCCC3)cc2)c1 (centres undefined)	-4%[11.5 µM]	2%[11.4 µM]	x	0%[15.4 µM]	x	0%[15.4 µM]
COc1ccc2c(c1)O[C@H](c1cccc(C(F)(F)F)c1)[C@@H](O)C2=O	10%[11.5 µM]	6%[11.4 µM]	x	0%[15.4 µM]	x	0%[15.4 µM]
CC1=CC2C(CC1=O)C(C)=CCC2C(C)C (centres undefined)	17%	-7%	x	2%	x	-1%
C#CCCCCCCCCCCCC(O)CC(O)COC(C)=O (centres undefined)	9%	-11%	x	-4%	x	-6%[3.08 µM]
O=C(O)c1cccc2c1C(=O)N(Cc1ccncc1)C2	8%	-26%	-3%	-1%	i	-1%
CCCNC(=O)C1CCN(S(=O)(=O)c2ccc(Br)cc2)CC1	-6%	11%	-7%	1%	i	-2%
SMILES	ERK AVP block	ALOX15 inhib	DNA Pol III inh	BRCT inh red	TsaE inh	BRCT PPI green
Oc1cc(O)c2c(c1)O[C@@H](c1ccc(O)c(O)c1)[C@H](O[C@@]1(c3cc(O)c(O)c(O)c3)Oc3cc(O)cc(O)c3[C@H](O)[C@@H]1O)C2	-15%[11.5 µM]	1µM*	1µM*	2%[15.4 µM]	i	-1%[15.4 µM]
CC(CCc1ccccc1)NC(=O)C1CCCN(C(=O)c2cc3sccc3n2C)C1 (centres undefined)	25µM*	-14%	-3%	0%	i	1%
COc1ccc(-c2cc(C(=O)N3CCN(c4ccccn4)CC3)c3ccccc3n2)cc1	10µM*	-15%	-7%	-2%	i	1%
CCOC(=O)C1CCN(S(=O)(=O)c2cccc(-c3cn4cccc(C)c4n3)c2)CC1	20µM*	-8%	-3%	0%	i	0%
CCOC(=O)C(CCc1ccccc1)NC(C)C(=O)N1C(C(=O)O)CC2CCCC21 (centres undefined)	8%	3.2µM*	x	0%	x	-1%
CCOC(=O)N/N=C1/C[C@@H](O)[C@@H](O)[C@@H]2[C@H]3C(=O)N(c4ccc(F)cc4F)C(=O)[C@@H]3CC[C@H]12	6%[11.5 µM]	8%[11.4 µM]	x	1%[15.4 µM]	x	1%[15.4 µM]
c1ccc(-c2csc(N3CCN(c4ccccn4)CC3)n2)cc1	16µM*	-7%	-5%	1%	i	-1%
CC1CCN(CC(=O)Nc2sc3c(c2C#N)CCC3)CC1	1%	25µM*	-1%	0%	i	22%
CCCCC/C=C\C[C@H](O)/C=C\c1cccc(C[C@H](O)CCCCO)n1	10%	20µM*	-3%	-1%	i	3%
CCOC(=O)CCCCCCCCCCCCC1C=CCC1 (centres undefined)	7%	13µM*	x	1%	x	-2%
CCOC(=O)CCN1C(=O)[C@H]2[C@@H]3[C@H](O)C=CC(=O)[C@H]3CC[C@H]2C1=O	11%[11.5 µM]	10%[11.4 µM]	x	0%[15.4 µM]	x	-2%[15.4 µM]
COc1ccccc1CNc1ccnc(-c2ccc3c(c2)OCO3)n1	u	13µM*	0%	0%	i	3%
O=C(/N=C1\NC(=O)C(F)(C(F)(F)F)S1)NC1CCCCC1 (centres undefined)	-9%	10µM*	-6%	-2%	i	5%
C=CC(C1=CC(=O)C(OC)=C(OC)C1=O)c1ccccc1 (centres undefined)	-25%	u	x	-3%	x	-1%
COc1ccc2nc(N3CCCCC3)c(C#N)cc2c1	102%	25µM*	-2%	0%	i	-4%
COc1ccccc1NC(=O)N1CCc2[nH]c3ccc(Cl)cc3c2C1	25µM*	u	3%	-2%	i	-6%
c1nc(N2CCC3(CC2)OCCO3)c2c3c(sc2n1)CCCC3	32µM*	-6%	2%	1%	i	2%
Cc1sc2c(c1C)c(=O)n(-c1ccccc1)c1nnc(C)n21	x	3.2µM*	x	0%	x	-1%
